# Test results reported in PubChem BioAssay AID504546 (Broad Institute, 2011).
# Results filed as inconclusive are left out. Unmarked numbers belong to inactive results.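 How the source made its calls: active means every repeat run fits a falling-signal curve with half-maximal potency within ten times top tested dose; inconclusive means runs disagree, or flat moderate drop, or poor fit; inactive means every run inactive, including signal moving upward.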
# Experiment: inhibition of ADP-Glo detection reagents, dose response, artefact control for CDK5 inhibitor project, biochemical, luminescence, cherry-picked samples, set 2 (AID 504546);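 further: 0% = DMSO wells and -100% = wells lacking ADP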
# Settings: ADP-Glo detection reagent counter screen, 5 uM ADP; series mostly up to 30 µM; activity change, negative = inhibition: at the top concentration
row,Compound,"activity change, negative = inhibition [%]"
1,CC(=O)[C@H]1CC[C@H]2[C@@H]3CC=C4C[C@@H](OS(=O)(=O)O)CC[C@]4(C)[C@H]3CC[C@]12C,-2.09
2,COc1ccc(Nc2nccc(-c3ccc(C#N)cc3)n2)cc1,7.64
3,COc1cc(/C=N/Nc2ccc(C(F)(F)F)cn2)ccc1O,-6.89
4,Cc1cccc(Nc2nc(N)c([N+](=O)[O-])c(NCCO)n2)c1,-6.98
5,CC(C)(C)c1ccc(C(=O)O/N=C(\N)c2ccccn2)cc1,5.19
6,Cc1ccc(Nc2nc(NCCO)nc3c2cnn3C)cc1Cl,-8.75
7,Clc1ccc(N/N=C/c2ccncc2)cc1Cl,-12.5
8,O=C1Nc2cc(C(=O)N3CCC(N4CCCCC4)CC3)ccc2S/C1=C\c1ccccc1,-9.15
9,COc1cccc(OC)c1C(=O)N1CCN(c2ccccn2)CC1,11.9
10,NC(=O)c1cc([N+](=O)[O-])c(Cl)cc1NCc1cccnc1,3.23
11,NC(=S)N/N=C/c1c(O)c(Br)cc2oc3c(c12)CCCC3,3.71
12,CC(C)[C@H](CO)Nc1nc(NCc2ccc(S(N)(=O)=O)cc2)c2ncn(C(C)C)c2n1,0.978
13,CC[C@H](CO)Nc1nc(Nc2cccc(Cl)c2)c2ncn(C(C)C)c2n1,15.9
14,Cc1nc(Nc2ccccc2)sc1C(=O)c1ccccc1,1.1
15,O=[N+]([O-])c1ccc2c(c1)/C(=N\O)c1ccccc1-2,-10.3
16,C=CC(=O)Nc1ccc(Nc2ccnc(Nc3ccc(N4CCN(C)CC4)cc3)n2)cc1,15.2
17,O=C(NNC(=O)c1cccs1)c1ccccc1,-9.37
18,FC(F)(F)c1ccc(N/N=C/c2cccnc2)nc1,18.8

row,Compound,"activity change, negative = inhibition [%]"
1,COc1cc2ccccc2ccc1=NO,15.2
2,O=C(O)c1ccc(/C=N\Nc2ccccn2)cc1,-6.4
3,CCCn1c(NC(=O)c2cccc(S(=O)(=O)N3CCCC3)c2)nc2ccccc21,13.4
4,Oc1[nH]c2ccccc2c1C1=NCCCCC1,-3.84
5,Nc1nc(Nc2cccc(F)c2)nc(NCCO)c1[N+](=O)[O-],6.61
6,Oc1ccc(-c2nc(-c3ccc(O)c(O)c3)cs2)cc1,8.38
7,COc1ccc2nc(C(F)(F)C(F)(F)F)c(C#N)c(N)c2c1,4.41
8,Nc1cc2c(cc1[N+](=O)[O-])-c1ccccc1C2=NO,-0.261
9,CCNc1nc(Nc2ccc(C)c(Cl)c2)c2cnn(C)c2n1,13.5
10,O=c1c(O)cccc2cc(O)c(O)c(O)c12,0.618
11,COc1ccc(S(=O)(=O)Nc2c(C(=O)O)[nH]c3ccc(OC)cc23)c(OC)c1,14.8
12,NC(=O)N/N=C/c1c(O)ccc2oc3c(c12)CCCC3,-5.29
13,Cc1cccc(/N=C/c2c(O)ccc3oc4c(c23)CCCC4)n1,4.68
14,Cc1nn(-c2nccs2)c2c1C(=O)CC(C)(C)C2Br (stereo not given),16
15,N#Cc1c(N)n(C2OC(CO)C(O)C2O)c2ncnc(N)c12 (stereo not given),7.26
16,S=C(c1ccc(OCc2ccccc2)cc1)N1CCCC1,1.64
17,O=C(NNC(=O)c1ccccn1)c1ccc(OC(F)F)cc1,5.32
